The text below walks through data of PubChem BioAssay (Tox21).

The structures appear in SMILES notation. Activity calls are given as the source filed them. The call rests on the fitted dose curve.
On the % scale 0 is the no-effect control and ±100 the full control effect.

This assay is described as follows: G protein-coupled receptor (GPCR) small molecule agonists, calcium flux assay: HEK293 wild type cell line counter screen (AID 1920065). The settings on record: HEK293 WT calcium flux, fluorescence, agonist mode; series mostly up to 57.6 µM; activation: at the top concentration. The text has this: U.S. Tox21 Program National Center for Advancing Translational Sciences [NCATS] Division of Preclinical Innovation [DPI] U.S. Environmental Protection Agency [EPA] National Institutes of Environmental Health Sciences [NIEHS] National Toxicology Program [NTP] U.S. Food and Drug Administration [FDA] Assay overview: The increased intracellular calcium release that occurred upon G protein-coupled receptor (GPCR) activation led to the frequent use of calcium flux assays to detect GPCR activation. For the purpose of studying and screening compounds that may activate GPCR, receptor-overexpressing models were typically generated using Hek293 wild-type (WT) cells. In order to eliminate the compounds that may have induced calcium release for non-specific activation, a counter-assay utilizing calcium flux on Hek293 WT cells was performed. The data were formulated in order to serve as a control for any calcium flux detection utilizing Hek293 cells with either GPCR overexpression or gene modification. The procurement of Hek293 WT cells from ATCC. Fluorescence intensity can be utilized to determine the activation of the compound in a calcium flux assay. As a counter control, this cell line was utilized to screen the Tox21 10K compound library.
Assay Protocol Summary: Hek293 cells were dispensed at 1500cells/4uL/well in 1536-well black wall/clear bottom plates using a multidrop dispenser. After the assay plates were incubated at a 37 C/5% CO2 incubator for 18 hours, 4 uL of Calcium Dye Solution was added to each well. The plates were incubated at 37 C for 1 hour. For agonist mode, 23 nL of compounds dissolved in DMSO, positive control (ATP) or DMSO only was transferred to the assay plate by a pin tool station. The fluorescence intensity in the plates was measured using FDSS 7000EX kinetic plate reader with a filter set of Ex/Em=480/540 for 3 min at 1 sec intervals. Each test compound was measured at 15 concentrations and in triplicates.
(In general: A change in cytosolic calcium serves as a functional read-out for many receptors and channels.)
With `CCCC1CCCC(=O)O1` (stereo not given), the “activation” value was 0.995% (inactive).

Take `N=C(N)c1ccc(OCCCOc2ccc(C(=N)N)cc2)cc1`: the “activation” value was -0.578% [at 26.5 µM] (inactive).

Regarding `C[N+](C)(C)CCOC(=O)CCC(=O)OCC[N+](C)(C)C`, the “activation” value is -0.0358% [at 26.5 µM] (inactive).

Turning to `Cc1oc(-c2ccccc2)nc1CCC(=O)c1ccc(CC2SC(=O)NC2=O)cc1` (stereo not given), the “activation” value is -1.97% [at 26.5 µM] (inactive).

Take `CCOC(=O)c1ccccc1`: the “activation” value is -1.14% (inactive).

For `CC1(C)CC(N)CC(C)(C)N1`, the “activation” value is -0.17% (inactive).

As for `CCN1CCN(c2cc3c(cc2F)c(=O)c(C(=O)O)cn3C2CC2)CC1`, the “activation” value was -1.57% [at 26.5 µM] (inactive).

As for `Cc1cc(O)c(C(C)(C)C)cc1C(C)(C)C`, the “activation” value is -1.1% (inactive).

Take `O=P(O)(O)Oc1ccccc1`: the “activation” value is -1.25% (inactive).

For `CC(C(O)c1ccc(O)cc1)N1CCC(Cc2ccccc2)CC1` (stereo not given), the “activation” value is -0.406% [at 26.5 µM] (inactive).

As for `O=C1c2ccccc2C(=O)C1(O)O`, the “activation” value is -0.372% (inactive).

Consider `CC(=O)CC(=O)Nc1ccc(C)cc1C`, for which the “activation” value is -0.428% (inactive).

Turning to `O=S(=O)(O)CCO`, the “activation” value is -0.0983% (inactive).

On to `CN1Cc2cc(C(=O)N3CCC(C4CCNCC4)CC3)ccc2N[C@@H](CC(=O)O)C1=O`, for which the “activation” value was -0.514% [at 26.5 µM] (inactive).

With `O=C(O)c1ccc2cc(O)ccc2c1`, the “activation” value is 0.439% (inactive).

Take `CCOCC(O)COc1ccc(NC(=O)CC[S+](C)C)cc1` (stereo not given): the “activation” value is 2.59% [at 26.5 µM] (inactive).

On to `CC1OC(=O)C(C)OC1=O` (stereo not given), for which the “activation” value was 0.41% (inactive).

On to `CCN(CC)CCNC(=O)c1cc(S(C)(=O)=O)ccc1OC`, for which the “activation” value is 0.515% [at 26.5 µM] (inactive).

As to `CCN(CC)CCOc1ccccc1C(=O)CCc1ccccc1`, the “activation” value was 0.454% [at 26.5 µM] (inactive).

For the compound `Cc1scc2c1N(C(=O)CN1CCN(C)CC1)c1ccccc1NC2=O`, the “activation” value is -1.33% [at 26.5 µM] (inactive).

Turning to `CN(C)CCN(C)CCN(C)C`, the “activation” value was -0.0861% (inactive).

Take `CCN(CC)c1cccc(C)c1`: the “activation” value is 0.685% (inactive).

Turning to `COc1ncnc(NS(=O)(=O)c2ccc(N)cc2)c1OC`, the “activation” value was 0.276% [at 26.5 µM] (inactive).

As to `O=C1NCN(c2ccccc2)C12CCN(CCCC(c1ccc(F)cc1)c1ccc(F)cc1)CC2`, the “activation” value is -0.183% [at 26.5 µM] (inactive).

As to `CCN(CC)CCOc1ccc(C(O)(Cc2ccc(Cl)cc2)c2ccc(C)cc2)cc1` (stereo not given), the “activation” value is 1.53% [at 26.5 µM] (inactive).

With `Nc1ccc(S(=O)(=O)NCc2ccccc2)cc1`, the “activation” value is 0.39% [at 26.5 µM] (inactive).

Take `CC(=O)c1ccc(C(C)=O)cc1`: the “activation” value is 0.443% (inactive).

`CCCN(CCC)CCc1cccc2c1CC(=O)N2`: the “activation” value was 0.0478% [at 26.5 µM] (inactive).

`CC(C)(O)c1ccc(CNC(=O)c2cccnc2Oc2ccc3nonc3c2)cc1`: the “activation” value is 0.0027% (inactive).

In the case of `CCN(Cc1c(F)cccc1Cl)c1c([N+](=O)[O-])cc(C(F)(F)F)cc1[N+](=O)[O-]`, the “activation” value is 0.574% (inactive).

Consider `COc1ccc(OC)c(NC(=O)CC(C)=O)c1`, for which the “activation” value is -0.491% (inactive).

As for `CC(C)NNC(=O)c1ccncc1`, the “activation” value is 1.95% [at 26.5 µM] (inactive).

In the case of `N=C1N=C(N)c2ccccc21`, the “activation” value was -0.176% (inactive).

Take `C#Cc1ccc(-c2ccccc2F)cc1`: the “activation” value was -1.2% [at 26.5 µM] (inactive).

`Cc1cc(C(=O)O)ccc1[N+](=O)[O-]`: the “activation” value is -0.241% (inactive).

As for `FC(F)(F)C(F)(F)C(F)(F)C(F)(F)C(F)(F)C(F)(F)C(F)(F)C(F)(F)Br`, the “activation” value is -0.0237% [at 26.5 µM] (inactive).

With `CC1=C2[C@@H]([C@H](C)CC[C@H]2/C=C(\C)C(=O)O)[C@H](O)C1`, the “activation” value was 0.0327% (inactive).

With `NC(=O)c1ccccc1[N+](=O)[O-]`, the “activation” value is -0.0448% (inactive).

Consider `O=C(OCc1ccccc1)C(=O)OCc1ccccc1`, for which the “activation” value was -0.31% (inactive).

For the compound `CC1(C)[C@H]2CC[C@]1(C)C(=O)C2`, the “activation” value was 0.283% (inactive).
